Compounds without any hit were thinned out: in the full panel of roughly 79,000, 15% have a hit. Rule as the data show it: active = growth inhibition above about 70%; inactive = the rest.
Tests used:
[1] = NCI Yeast Anticancer Drug Screen. Data for the rad50 strain (AID 155);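 also: 0% = growth of vehicle-only cultures of the same strain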; conditions: S. cerevisiae rad50 strain growth inhibition; at 50.0 µM; stronger effect = higher value
In short: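 DNA repair mutant yeast, compound exposure, growth read-out; inhibition is taken relative to vehicle.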

[2] = NCI Yeast Anticancer Drug Screen. Data for the mec2-1 strain (AID 157); conditions: S. cerevisiae mec2-1 strain, at 50.0 µM, stronger effect = higher value
In short: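 Each compound was tested on mec2-1 yeast, a strain altered in DNA damage repair or cell cycle control. Growth inhibition is reported relative to vehicle.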

[3] = NCI Yeast Anticancer Drug Screen. Data for the sgs1 mgt1 strain (AID 161);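 also: 0% = growth of cultures given vehicle only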; conditions: S. cerevisiae sgs1 mgt1 strain, at 50.0 µM, stronger effect = higher value
In short: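 Read-out: growth inhibition vs vehicle controls. Cells: mutant yeast strain deficient in DNA damage repair.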

[4] = NCI Yeast Anticancer Drug Screen. Data for the cln2 rad14 strain (AID 165);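 also: 0% = growth equal to vehicle treated cultures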; conditions: S. cerevisiae cln2 rad14 strain, at 50.0 µM, stronger effect = higher value
In short: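 Test compounds were added to cln2 rad14 yeast cultures; inhibition of growth was then determined by comparison with vehicle treatment.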

[5] = NCI Yeast Anticancer Drug Screen. Data for the bub3 strain (AID 167); conditions: S. cerevisiae bub3 mutant strain, at 50.0 µM, stronger effect = higher value
In short: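 In this screen, a yeast mutant lacking normal mitotic checkpoint function is challenged with compound. Relative growth versus vehicle gives the inhibition value.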

[6] = NCI Yeast Anticancer Drug Screen. Data for the mlh1 rad18 strain (AID 175); conditions: S. cerevisiae mlh1 rad18 strain growth inhibition; at 50.0 µM; stronger effect = higher value
In short: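 Inhibition values reflect reduced growth of mutant yeast versus vehicle-treated controls following compound exposure; the mutations affect DNA damage repair.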

Measured: growth inhibition

COc1ccc(C[N+](C)(C)N)cc1OC
inactive: [1] -13.8% | [2] -18.2% | [3] -21.9% | [4] -9.7% | [5] -40.5% | [6] -34.1%

O=S(=O)(Nc1cccc(F)c1)c1ccc(F)cc1
inactive: [1] -12.5% | [2] -10.4% | [3] -3.6% | [4] 0.3% | [5] -9.95% | [6] 11.6%

O=C1NC(=O)[C@H]2C[C@H]3C(=O)NC(=O)[C@H]3[C@@H]12
inactive: [1] -0.7% | [2] 2.75% | [3] -6.9% | [4] -11.3% | [5] 3.8% | [6] 7.15%

CC(C)CCC[C@@H](C)[C@H]1CC[C@H]2C3=CC=C4C[C@H](OC(=O)c5ccccc5)CC[C@]4(C)[C@H]3CC[C@]12C
inactive: [1] 0.4% | [2] 5.5% | [3] 11% | [4] 3.7% | [5] -1.25% | [6] -10.2%

Cc1cccc(NC(=O)CCCCCCCCC(=O)Nc2cccc(C)c2C)c1C
inactive: [1] -4.8% | [2] 0.7% | [3] -2.3% | [4] -41.4% | [5] -2.05% | [6] 12.2%

NC(=S)c1cccc(C(N)=S)n1
inactive: [1] 18.7% | [2] 19.9% | [3] 23.9% | [4] -27.9% | [5] 22.6% | [6] 26.6%

NC(=S)Cc1ccccn1
inactive: [1] -1.45% | [2] 15.5% | [3] 9.25% | [4] -19.1% | [5] -4.45% | [6] 6.55%

COc1cc([N+](=O)[O-])c(OC)cc1N
inactive: [1] 2.45% | [2] -8.3% | [3] -13.1% | [4] -27.4% | [5] -27.4% | [6] 27.6%

CC(C)C(CN)(c1ccccc1)c1ccccc1
inactive: [1] -4.4% | [2] -7.75% | [3] -8.85% | [4] -59% | [5] -3.3% | [6] -10.9%

CCCCSCC(N)C(=O)OC (configuration not stated)
inactive: [1] 19.1% | [2] -11.2% | [3] 4% | [4] -65.5% | [5] 3.75% | [6] 2.8%

CC(=O)N(c1ccccc1)c1cc(Cl)cc[n+]1[O-]
inactive: [1] 8.5% | [2] 3.5% | [3] 5.45% | [4] -3.7% | [5] 5.3% | [6] -2.05%

CCOC(=O)NC(=O)c1cn(CCCCCOC(=O)NCCCCCCNC(=O)OCCCCCn2cc(C(=O)NC(=O)OCC)c(=O)[nH]c2=O)c(=O)[nH]c1=O
inactive: [1] 20.6% | [2] 13.2% | [3] 12.6% | [4] 21.9% | [5] 6.7% | [6] 24.1%

CCOC(=O)c1c(-c2ccc(Cl)cc2)c(C#N)c(=S)n(C2OC(COC(C)=O)C(OC(C)=O)C(OC(C)=O)C2OC(C)=O)c1-c1ccccc1 (configuration not stated)
inactive: [1] -1.45% | [2] -3.9% | [3] -6.8% | [4] 25.9% | [5] 17.9% | [6] 4.7%

Cc1c(C)c(C)c(CNNC(=S)Nc2cccc(Cl)c2)c(C)c1C
inactive: [1] -6.35% | [2] 5.7% | [3] -1.35% | [4] -3.45% | [5] -3.5% | [6] 21.1%

COC(=O)c1n[nH]n(Cc2cccs2)c1=O (tested in a mixture with another compound)
inactive: [1] 14.8% | [2] 13.9% | [3] 16.1% | [4] -0.85% | [5] 10.6% | [6] 26.2%

COC1OC(OC2OC=C3C(=O)OC4CC(C)C2C34)C(O)C(O)C1O (configuration not stated)
inactive: [1] -17.1% | [2] -34.2% | [3] -18.7% | [4] -14.3% | [5] -33.4% | [6] -29.1%

O=c1cc(S(=O)(=O)Cc2ccccc2)[nH]c(=O)[nH]1
inactive: [1] 43% | [2] 6.75% | [3] 0.2% | [4] -43.6% | [5] 8.35% | [6] 31.2%

CC1(C)CC2CC(CC(C)(C)C2=O)C1=O
inactive: [1] -8.65% | [2] -11% | [3] -0.7% | [4] 5.05% | [5] 7.9% | [6] -1.75%

C/C(=N/O)c1sc(-c2nc(C)c(/C(C)=N\O)s2)nc1C
inactive: [1] -1.7% | [2] -19.3% | [3] 4.7% | [4] 4.85% | [5] -6.6% | [6] 3.05%

CCOC(=O)CC(=O)C(=O)NNC1=NCCCN1
inactive: [1] 7.25% | [2] -5.35% | [3] -20.1% | [4] 14.2% | [5] 2.3% | [6] 0.45%

Nc1nc(C(=O)O)c([N+](=O)[O-])c(=O)[nH]1
inactive: [1] -31.6% | [2] -13.7% | [3] -14.4% | [4] -20.5% | [5] -6.9% | [6] -11.8%

Cc1nnc(-c2cn(C3OC(CO)C(O)C3O)c3ncnc(N)c23)nc1C (configuration not stated)
inactive: [1] 6.2% | [2] 15.9% | [3] 1% | [4] 0% | [5] -4.1% | [6] 8.9%

CCOP(=O)(OCC)/C(C#N)=C/c1cccc([N+](=O)[O-])c1
inactive: [1] -14.2% | [2] 2.5% | [3] -4.85% | [4] 3.85% | [5] -6.55% | [6] 9.25%

CCCCCC(C)(O)CC(C)(C)C (configuration not stated)
inactive: [1] -3.15% | [2] 5.75% | [3] 0.55% | [4] -7.95% | [5] 2.2% | [6] 34.8%

N#C/C(=C/NC(=S)NCc1ccccc1)C(N)=O
inactive: [1] -32.6% | [2] -42.1% | [3] -4.6% | [4] 0.25% | [5] 6.7% | [6] -0.3%

Clc1ccc(NC2=NCCN=C(Nc3ccc(Cl)cc3)SS2)cc1
inactive: [1] 23.7% | [2] 14.2% | [3] 39.8% | [4] 17.4% | [5] 37.5% | [6] 20.7%

COc1cc(/C=C/C(=O)c2sc(-n3nc(-c4ccccc4)cc3-c3ccccc3)nc2C)ccc1O
inactive: [1] 6% | [2] -13.6% | [3] -34.4% | [4] 4.9% | [5] 26.4% | [6] -10%

CCOC(=O)C(=[N+]=[N-])C(=O)c1cc2ccccc2oc1=O
inactive: [1] -19.2% | [2] 6.85% | [3] 13.6% | [4] -0.55% | [5] -13.7% | [6] 22.2%

O=c1[nH]c2c(Cl)c(Cl)cc(Cl)c2o1
inactive: [1] 51.1% | [2] 6.4% | [3] 23.9% | [4] 48.2% | [5] 13.6% | [6] 43.6%

O=C1C=C(Nc2ccccc2C(=O)CC(=O)C(=O)Nc2ccc(Cl)cc2)c2ccccc2C1=O
inactive: [1] 5.05% | [2] 0.95% | [3] 6.9% | [4] -3.05% | [5] 42.5% | [6] 9.8%

Cc1cc2c(cc1C)NC1=C(N2)OC(c2ccc(C3OC4=C(Nc5cc(C)c(C)cc5N4)C3=O)cc2)C1=O (configuration not stated)
inactive: [1] 32.2% | [2] 14.8% | [3] 9.95% | [4] 16.5% | [5] 0.75% | [6] 29.6%

CN(C)Cc1cc(C(=O)c2ccccc2)c(O)cc1O
inactive: [1] -38.4% | [2] -4.05% | [3] -0.9% | [4] -23.6% | [5] -2.05% | [6] 13.2%

O=c1/c(=C/c2cccc([N+](=O)[O-])c2)sc2nc3ccccc3n12
inactive: [1] -9.95% | [2] -12.7% | [3] -18.1% | [4] -4.65% | [5] -10.1% | [6] -12.7%

N#CCCN(Cc1ccccc1)CN1C(=O)c2ccccc2C1=O
inactive: [1] 8.75% | [2] 5.5% | [3] 12.1% | [4] 17.9% | [5] 6.4% | [6] -10.3%

C/C(=N/NC(N)=O)C1=CCCC1
inactive: [1] 2.9% | [2] -2.05% | [3] -6.6% | [4] 11% | [5] 7.55% | [6] -9.1%

Nc1ccc2ccc(S(=O)(=O)O)cc2c1
inactive: [1] -17.7% | [2] -19.9% | [3] -31.4% | [4] -23.3% | [5] -8.8% | [6] -17.9%

Nc1ccc(CC(=O)O)cc1S(=O)(=O)O
inactive: [1] 25.8% | [2] -18.4% | [3] 4% | [4] 9.1% | [5] 4.25% | [6] 26.6%
